Laboratory results published in publication PMC7826789 (International Journal of Molecular Sciences, 2021).

Legend:
Conditions in all cases: Compound Concentration (nM):1000
EIF2AK1 = system: EIF2AK1
EPHA1 = system: EPHA1
EPHA2 = system: EPHA2
EPHA3 = system: EPHA3
EPHA4 = system: EPHA4
EPHA5 = system: EPHA5
EPHA6 = system: EPHA6
EPHA7 = system: EPHA7
EPHA8 = system: EPHA8
EPHB1 = system: EPHB1
EPHB2 = system: EPHB2
EPHB3 = system: EPHB3
EPHB4 = system: EPHB4
EPHB6 = system: EPHB6
ERBB2 = system: ERBB2
ERBB3 = system: ERBB3
ERBB4 = system: ERBB4
ERK1 = system: T1, ERK1
T1 construct: gene MAPK3

ERK2 = system: T2, ERK2
T2 construct: gene MAPK1

ERK3 = system: T3, ERK3
T3 construct: gene MAPK6
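Note: KINOMEscan scanMAX binding as percent activity remaining versus control; lower means stronger binding.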

| SMILES | Percent Control (EIF2AK1) [%] | Percent Control (EPHA1) [%] | Percent Control (EPHA2) [%] | Percent Control (EPHA3) [%] | Percent Control (EPHA4) [%] | Percent Control (EPHA5) [%] | Percent Control (EPHA6) [%] | Percent Control (EPHA7) [%] | Percent Control (EPHA8) [%] | Percent Control (EPHB1) [%] | Percent Control (EPHB2) [%] | Percent Control (EPHB3) [%] | Percent Control (EPHB4) [%] | Percent Control (EPHB6) [%] | Percent Control (ERBB2) [%] | Percent Control (ERBB3) [%] | Percent Control (ERBB4) [%] | Percent Control (ERK1) [%] | Percent Control (ERK2) [%] | Percent Control (ERK3) [%] |
| --- | --- | --- | --- | --- | --- | --- | --- | --- | --- | --- | --- | --- | --- | --- | --- | --- | --- | --- | --- | --- |
| Cl.O=C(O[C@H]1CN[C@H](C#Cc2cc3ncnc(Nc4ccc5c(cnn5Cc5ccccc5)c4)c3s2)C1)N1CCOCC1 [GSK200398A] | 100 | 87 | 96 | 94 | 96 | 100 | 95 | 100 | 100 | 100 | 100 | 100 | 96 | 100 | 0 | 10 | 0 | 100 | 100 | 100 |
| COc1cccc(-c2c[nH]c3c(N/N=C/c4ccncc4)ncnc23)c1 [GW814408X] | 100 | 100 | 96 | 93 | 100 | 100 | 100 | 91 | 79 | 81 | 100 | 100 | 100 | 2.7 | 63 | 13 | 88 | 100 | 100 | 19 |
| COc1ccc2cc(-c3c(-c4ccncc4)nc(-c4ccc(S(C)(=O)=O)cc4C)n3C)ccc2c1 [SB-633825] | 91 | 89 | 76 | 90 | 66 | 99 | 63 | 48 | 69 | 64 | 91 | 80 | 73 | 74 | 12 | 84 | 22 | 91 | 95 | 42 |
| Cl.O=C(Nc1ccc(Oc2ccc3[nH]c(NC(=O)c4ccco4)nc3c2)cc1)Nc1cc(C(F)(F)F)ccc1F [GW683134A] | 100 | 20 | 15 | 58 | 14 | 53 | 35 | 17 | 1.1 | 39 | 31 | 99 | 87 | 3.2 | 79 | 77 | 100 | 100 | 100 | 90 |
| O=C(Nc1n[nH]c2nc(-c3ccc(O)cc3)c(Br)cc12)C1CC1 [SB-725317] | 14 | 82 | 100 | 85 | 86 | 100 | 100 | 100 | 100 | 100 | 100 | 100 | 100 | 57 | 80 | 32 | 100 | 100 | 100 | 100 |
| COc1cccc(-n2ncc3c(N/N=C/c4ccncc4)ncnc32)c1 [GW784752X] | 100 | 87 | 100 | 100 | 98 | 100 | 100 | 100 | 100 | 100 | 100 | 100 | 100 | 100 | 68 | 4.9 | 83 | 100 | 100 | 41 |
| Nc1ncnc2occ(-c3ccc(NC(=O)Nc4cc(C(F)(F)F)ccc4F)cc3)c12 [GW770249X] | 100 | 40 | 13 | 19 | 5.4 | 15 | 29 | 6 | 1.1 | 14 | 11 | 31 | 36 | 0.5 | 67 | 91 | 100 | 100 | 100 | 100 |
| CC(C)COC(=O)c1ccc2c(c1)/C(=C/Nc1ccc(S(N)(=O)=O)cc1)C(=O)N2 [GW416981X] | 100 | 100 | 100 | 100 | 94 | 100 | 100 | 100 | 100 | 100 | 100 | 100 | 100 | 100 | 26 | 81 | 50 | 100 | 100 | 100 |
| CCS(=O)(=O)c1ccc(OC)c(Nc2ncc(-c3cccc(F)c3)o2)c1 [GW621970X] | 100 | 65 | 100 | 68 | 96 | 100 | 100 | 100 | 100 | 100 | 100 | 100 | 99 | 1.6 | 88 | 53 | 100 | 100 | 100 | 100 |
| O=C1Nc2ccc(C(=O)c3ccco3)cc2C1=Cc1cc(Cl)c(O)c(Cl)c1 [GW406108X] | 100 | 100 | 75 | 100 | 89 | 100 | 100 | 100 | 100 | 100 | 100 | 89 | 98 | 63 | 83 | 87 | 100 | 100 | 94 | 94 |
| COC(=O)Nc1nc2ccc(Oc3ccc(NC(=O)Nc4cc(C(F)(F)F)ccc4F)cc3)cc2s1.Cl [GW693917A] | 100 | 19 | 14 | 9.9 | 12 | 52 | 11 | 16 | 0.5 | 31 | 34 | 81 | 59 | 9.4 | 100 | 45 | 100 | 100 | 100 | 66 |
| COc1cc(N2CCN(C(C)C)CC2)ccc1Nc1nc(Nc2ccc(F)cc2C(=O)NC[C@@H](O)CO)c2cc[nH]c2n1 [GSK1392956A] | 100 | 91 | 94 | 70 | 100 | 100 | 72 | 100 | 100 | 100 | 100 | 69 | 81 | 93 | 85 | 50 | 73 | 100 | 99 | 66 |
| CCn1c(-c2nonc2N)nc2c(C#CC(C)(C)O)nc(OCCNC)cc21.Cl [GSK949675] | 100 | 100 | 100 | 100 | 100 | 98 | 100 | 100 | 100 | 100 | 94 | 100 | 100 | 90 | 57 | 79 | 100 | 93 | 90 | 100 |
| COc1ccc(COc2ccc(Cc3cnc(N)nc3N)cc2OC)cc1 [GW632580X] | 100 | 97 | 100 | 100 | 99 | 93 | 98 | 100 | 90 | 90 | 81 | 73 | 92 | 100 | 94 | 85 | 100 | 95 | 92 | 87 |
| COc1ccc2[nH]c3c4[nH]c5ccc(OC)cc5c4c4c(c3c2c1)C(=O)NC4=O [GW296115X] | 86 | 93 | 85 | 86 | 86 | 85 | 88 | 86 | 87 | 77 | 84 | 85 | 84 | 7.3 | 100 | 85 | 59 | 85 | 76 | 84 |
| NS(=O)(=O)c1ccc(N/N=C2\C(=O)Nc3ccc(Cl)cc32)cc1 [GW280670X] | 100 | 100 | 100 | 100 | 96 | 100 | 100 | 100 | 100 | 100 | 100 | 100 | 100 | 82 | 81 | 72 | 100 | 100 | 100 | 100 |
| CCS(=O)(=O)c1ccc(OC)c(Nc2ncc(-c3cccc(OC)c3)o2)c1 [GW580509X] | 100 | 100 | 100 | 94 | 92 | 100 | 100 | 100 | 100 | 100 | 100 | 100 | 100 | 3.3 | 77 | 54 | 100 | 100 | 100 | 100 |
| CCc1ccc(Oc2nccc(-c3c(-c4ccc(F)cc4)ncn3C3CCNCC3)n2)cc1 [SB-242719] | 100 | 94 | 95 | 95 | 95 | 100 | 90 | 100 | 97 | 100 | 95 | 94 | 98 | 76 | 20 | 78 | 99 | 92 | 100 | 100 |
| NS(=O)(=O)c1ccc(N/N=C2\C(=O)Nc3ccc(C(=O)NCCc4c[nH]cn4)cc32)cc1 [GW300660X] | 100 | 100 | 100 | 100 | 89 | 100 | 100 | 100 | 100 | 100 | 100 | 100 | 100 | 37 | 57 | 86 | 100 | 100 | 100 | 100 |
| C[C@@H](Oc1cc(-n2cnc3ccc(OC4CCN(C)CC4)cc32)sc1C(N)=O)c1ccccc1Cl [GSK579289A] | 62 | 69 | 100 | 81 | 97 | 100 | 96 | 89 | 81 | 82 | 77 | 95 | 100 | 75 | 79 | 85 | 90 | 59 | 100 | 97 |
